Test results as given in article PMC5540273 (PLoS ONE, 2017).

Tests used:
Conditions in all cases: concentration: 1 μM, replicates: in singlicate; n = 1
CSNK1G1 = tested on: CSNK1G1
CSNK1G2 = tested on: CSNK1G2
CSNK1G3 = tested on: CSNK1G3
CSNK2A1 = tested on: CSNK2A1
CSNK2A2 = tested on: CSNK2A2
CTK = tested on: T1, CTK
T1 construct: gene MATK

DAPK1 = tested on: DAPK1
DAPK2 = tested on: DAPK2
DAPK3 = tested on: DAPK3
DCAMKL1 = tested on: T2, DCAMKL1
T2 construct: gene DCLK1

DCAMKL2 = tested on: T3, DCAMKL2
T3 construct: gene DCLK2

DCAMKL3 = tested on: T4, DCAMKL3
T4 construct: gene DCLK3

DDR1 = tested on: DDR1
DDR2 = tested on: DDR2
DLK = tested on: T5, DLK
T5 construct: gene MAP3K12

DMPK2 = tested on: T6, DMPK2
T6 construct: gene CDC42BPG

DMPK = tested on: DMPK
DRAK1 = tested on: T7, DRAK1
T7 construct: gene STK17A

DRAK2 = tested on: T8, DRAK2
T8 construct: gene STK17B

DYRK1A = tested on: DYRK1A
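Note: KINOMEscan kinase panel screen.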

| SMILES | %Inh (CSNK1G1) | %Inh (CSNK1G2) | %Inh (CSNK1G3) | %Inh (CSNK2A1) | %Inh (CSNK2A2) | %Inh (CTK) | %Inh (DAPK1) | %Inh (DAPK2) | %Inh (DAPK3) | %Inh (DCAMKL1) | %Inh (DCAMKL2) | %Inh (DCAMKL3) | %Inh (DDR1) | %Inh (DDR2) | %Inh (DLK) | %Inh (DMPK2) | %Inh (DMPK) | %Inh (DRAK1) | %Inh (DRAK2) | %Inh (DYRK1A) |
| --- | --- | --- | --- | --- | --- | --- | --- | --- | --- | --- | --- | --- | --- | --- | --- | --- | --- | --- | --- | --- |
| Cc1ccc(-c2ccc3occ(-c4ccc(S(C)=O)cc4)c3c2)nn1 (stereo not shown) | 0% | 0% | 0% | 0% | 10% | 0% | 0% | 0% | 0% | 4% | 0% | 21% | 0% | 16% | 0% | 0% | 8% | 10% | 22% | 0% |
| Cc1cc(-c2ccnc(Nc3cccc(C#N)c3)n2)cc(C)c1O [GSK1440913] | 17% | 12% | 55% | 40% | 46% | 4% | 20% | 9% | 5% | 8% | 10% | 61% | 0% | 23% | 46% | 22% | 0% | 96.8% | 45% | 46% |
| Cn1cc(-c2ccc3c(c2)CCN3C(=O)Cc2cc(F)cc(F)c2F)c2c(N)ncnc21 [GSK2634140] | 23% | 8% | 18% | 12% | 0% | 0% | 0% | 0% | 0% | 0% | 0% | 0% | 72% | 27% | 31% | 56% | 0% | 0% | 0% | 16% |
| Cn1cc(-c2ccc3c(c2)CCN3C(=O)Cc2cc(F)cc(C(F)(F)F)c2)c2c(N)ncnc21 [GSK2635225] | 22% | 12% | 15% | 2% | 0% | 0% | 21% | 6% | 19% | 3% | 0% | 0% | 100% | 85% | 23% | 0% | 0% | 0% | 0% | 4% |
| CN(c1ccc(NC(=O)N2CCN(CCCN3CCOCC3)CC2)cc1)c1ccnc(Nc2ccc(CS(C)(=O)=O)cc2)n1.Cl [GW830899] | 19% | 6% | 5% | 0% | 0% | 0% | 4% | 0% | 0% | 0% | 0% | 5% | 36% | 54% | 24% | 0% | 0% | 0% | 13% | 0% |
| Cc1ccc(NC(=O)c2cccc(N3CCCCC3)c2)cc1-c1ccc(C(=O)NCC2CC2)cc1 [GSK1917008] | 8% | 0% | 24% | 29% | 10% | 17% | 0% | 0% | 29% | 16% | 19% | 0% | 100% | 64% | 8% | 100% | 3% | 0% | 9% | 27% |
| Cl.N#CCc1ccc(Nc2nccc(Nc3ccc(Oc4ccccc4)cc3)n2)cc1 [GW639905] | 1% | 0% | 8% | 0% | 9% | 28% | 0% | 60% | 40% | 12% | 0% | 1% | 32% | 5% | 35% | 0% | 0% | 22% | 0% | 19% |
| Cc1cc(-c2c(-c3ccc(F)cc3)ncn2CCCN2CCOCC2)nc(N)n1 [SB-222517] | 0% | 8% | 0% | 0% | 0% | 0% | 0% | 21% | 38% | 40% | 2% | 0% | 0% | 21% | 0% | 0% | 16% | 13% | 15% | 0% |
| O=C(Nc1n[nH]c2nc(-c3ccccc3O)ccc12)C1CC1 [SB-711880] | 0% | 0% | 28% | 49% | 84% | 36% | 12% | 0% | 21% | 22% | 0% | 0% | 1% | 0% | 32% | 0% | 0% | 3% | 0% | 9% |
| Cc1ccc(C)c(NC(=O)Nc2ccc(C)c(-c3ccc(C(=O)Nc4ccncc4)cc3)c2)c1 [GSK1398473] | 3% | 15% | 32% | 15% | 0% | 0% | 26% | 0% | 2% | 13% | 0% | 13% | 99.8% | 72% | 0% | 1% | 4% | 0% | 0% | 36% |
| CN(C)c1ncnc2nc[nH]c12 [SKF-31736] | 3% | 0% | 0% | 0% | 5% | 36% | 7% | 3% | 20% | 32% | 0% | 0% | 0% | 35% | 12% | 0% | 2% | 0% | 0% | 0% |
| CS(=O)(=O)c1cccc(CNc2nc(Nc3ccc4c(c3)CCC(=O)N4)ncc2C(F)(F)F)c1 | 0% | 4% | 0% | 17% | 51% | 0% | 0% | 0% | 11% | 36% | 0% | 99.4% | 0% | 2% | 13% | 0% | 0% | 95.6% | 98.3% | 85% |
| CN(C)CCOc1ccc(-c2cc(-c3ccc(Cl)c(O)c3)c(-c3ccncc3)[nH]2)cc1.Cl.Cl [SB-684387] | 36% | 0% | 37% | 24% | 32% | 3% | 14% | 0% | 22% | 21% | 0% | 10% | 56% | 38% | 14% | 41% | 29% | 20% | 0% | 0% |
| Cc1nn2c(=O)cc(N3CCO[C@H](C)C3)nc2n1Cc1cccc(Cl)c1Cl [GSK2373693] | 10% | 0% | 26% | 50% | 63% | 0% | 37% | 54% | 94.7% | 0% | 6% | 34% | 18% | 0% | 0% | 0% | 1% | 0% | 11% | 48% |
| Cc1ccc(Nc2ccnc(Nc3ccc(C)c(F)c3)n2)cc1O.Cl [GW582868] | 0% | 0% | 0% | 0% | 9% | 0% | 0% | 0% | 4% | 11% | 0% | 0% | 10% | 12% | 40% | 0% | 0% | 0% | 0% | 20% |
| CSc1ccc(NC2=C(c3ccc(Cl)cc3)C(=O)NC2=O)cc1 [SB-317658] | 0% | 15% | 0% | 0% | 25% | 19% | 0% | 0% | 0% | 0% | 2% | 12% | 0% | 5% | 0% | 10% | 8% | 12% | 0% | 1% |
| c1ccc(Oc2ccc(Nc3ccnc4cc(-c5ccc(CN6CCCCC6)o5)ccc34)cc2)nc1 [GW567143] | 0% | 6% | 3% | 15% | 12% | 5% | 0% | 0% | 0% | 4% | 8% | 25% | 30% | 35% | 79% | 0% | 0% | 0% | 0% | 26% |
